Structures can show the parent of a compound that is named as a salt. Unmarked numbers belong to inactive results.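 How the source made its calls: active = AUC significantly below DMSO controls by Student t-fit with adjusted P under 0.01; inactive = not significantly reduced.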
What follows are molecules tested on Haemophilus parainfluenzae (assay: growth AUC normalised to DMSO control (fraction of control); higher = less growth inhibition, active = hit call of the paper). Conditions: 20 µM.
Procedure, shortened: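 Three biological replicates were carried out, with OD578 read hourly for 24 h. Before inoculation at a starting OD578 of 0.01, pathogens were passaged anaerobically twice; plates were pre-reduced mGAM containing 20 μM compound and 1% DMSO, sealed with breathable membranes, and the Haemophilus parainfluenzae medium carried added hemin and NAD. Area under each growth curve was calculated by the trapezoidal rule up to the exponential-to-stationary transition and normalised to DMSO controls on the same plate.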

Row | Compound | growth AUC normalised to DMSO control
1 | CC(C)COCC(CN(Cc1ccccc1)c1ccccc1)N1CCCC1 (stereo unspecified) [Bepridil hydrochloride] | 0.771
2 | CCCc1cc(=O)[nH]c(=S)[nH]1 [Propylthiouracil] | 0.991
3 | CC(N)CCCC(C)(C)O (stereo unspecified) [Heptaminol hydrochloride] | 1.02
4 | CC(=O)N(CC(C)C(=O)O)c1c(I)cc(I)c(N)c1I (stereo unspecified) [Iocetamic acid] | 0.965
5 | CCCN(CCC)CCc1cccc2c1CC(=O)N2 [Ropinirole hydrochloride] | 1
6 | CN(C)CCOC(=O)C(c1ccccc1)C1(O)CCCC1 (stereo unspecified) [Cyclopentolate hydrochloride] | 1.04
7 | O=C(NCCNCC(O)COc1ccc(O)cc1)N1CCOCC1 (stereo unspecified) [Xamoterol hemifumarate] | 0.775
8 | C[C@@H]1C[C@H]2[C@@H]3CCC4=CC(=O)C=C[C@]4(C)[C@@]3(Cl)[C@@H](O)C[C@]2(C)[C@@]1(OC(=O)c1ccco1)C(=O)CCl [Mometasone furoate] | 1.05
9 | OCCN(CCO)c1nc(N2CCCCC2)c2nc(N(CCO)CCO)nc(N3CCCCC3)c2n1 [Dipyridamole] | 0.993
10 | C=C1c2cccc(O)c2C(O)=C2C(=O)[C@]3(O)C(O)=C(C(N)=O)C(=O)[C@@H](N(C)C)[C@@H]3[C@@H](O)[C@H]12 [Methacycline hydrochloride] | 0.0347 (active)
11 | NS(=O)(=O)c1cc2c(cc1Cl)NC(C(Cl)Cl)NS2(=O)=O (stereo unspecified) [Trichlormethiazide] | 1.01
